Source: PubChem (Broad Institute)
miR122 inh = activators of miR-122 sensor in Huh7 cells | Huh7 psiCHECK-miR122 Renilla luciferase sensor, 48 h | actives 0.14% (n = 340,000) | activation, % at 12.5 µM | AID 623901;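 active means mean activation of 30% or more, with every replicate also reaching 30%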;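 further: higher luciferase signal means stronger suppression of miR-122 activity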
Numbers stand for hits; n = inactive. This excerpt belongs to a sample that is enriched for hits.

SMILES	miR122 inh
COC(=O)C[C@@H]1CC[C@@H]2[C@@H](COc3ccc(NC(=O)Nc4cccc(C#N)c4)cc3C(=O)N2C)O1	48
COCC(=O)Nc1ccc2c(c1)C(=O)N(C)C[C@@H](OC)[C@H](C)CN(C(=O)COC)[C@H](C)CO2	n
COc1cccc(NC(=O)N(C)C[C@@H]2Oc3cc(-c4cccc(C(=O)N(C)C)c4)ccc3S(=O)(=O)N([C@H](C)CO)C[C@H]2C)c1	n
COc1ccc(OC)c(-c2cc(C3CCN(c4cc(Cl)nc(N)n4)CC3)[nH]n2)c1	46.3
COCC(=O)Nc1ccc2c(c1)C(=O)N(C)C[C@H](OC)[C@@H](C)CN(C(=O)COC)[C@@H](C)CO2	n
C/C=C/c1cnc2c(c1)C(=O)N([C@H](C)CO)C[C@H](C)[C@H](CN(C)C(=O)c1cccnc1)O2	n
CO[C@@H]1CN(C)C(=O)c2cc(NC(=O)Cc3ccccc3)ccc2OC[C@H](C)N(C)C[C@H]1C	n
CC(C)NC(=O)N(C)C[C@H]1Oc2ncc(C3=CCCCC3)cc2C(=O)N([C@@H](C)CO)C[C@H]1C	n
C[C@@H]1CN([C@@H](C)CO)S(=O)(=O)c2ccc(C#Cc3ccccc3)cc2O[C@H]1CN(C)C(=O)Nc1ccccc1	n
C[C@H](O)C#Cc1ccc2c(c1)O[C@H](CN(C)C)[C@@H](C)CN([C@@H](C)CO)S2(=O)=O	n
C[C@@H]1CN([C@H](C)CO)C(=O)c2cc(C#CCc3ccccc3)cnc2O[C@H]1CN(C)Cc1ccccn1	n
Nc1ncc(Br)cc1S(=O)(=O)NCCc1ccccc1	n
C[C@H](CO)N1C[C@H](C)[C@@H](CN(C)C(=O)C2CCCCC2)Oc2ncc(C3=CCCC3)cc2C1=O	n
Cc1ccc(S(=O)(=O)Nc2ccc3c(c2)CC(=O)N([C@H](C)CO)C[C@H](C)[C@H](CN(C)Cc2ccc(C(=O)Nc4ccccc4N)cc2)O3)cc1	n
C[C@@H]1CN([C@@H](C)CO)S(=O)(=O)c2ccc(-c3cncnc3)cc2O[C@@H]1CN(C)C(=O)Cc1cccnc1	n
COc1ccc(-c2cnc3c(c2)C(=O)N([C@@H](C)CO)C[C@H](C)[C@H](CN(C)C(=O)Cc2ccccc2)O3)cc1	n
C[C@@H]1CN([C@H](C)CO)S(=O)(=O)c2ccc(C#Cc3ccccn3)cc2O[C@H]1CN(C)Cc1ccc(F)cc1	n
O=C(COC(=O)c1ccccc1C(=O)c1ccc(Cl)c([N+](=O)[O-])c1)NC1CCCCCC1	63.3
CCCCC(=O)NC(c1ccccc1OC)c1ccc2cccnc2c1O (stereo not drawn)	46
C[C@H]1CN([C@@H](C)CO)C(=O)c2cc(C#CCC3CCCC3)cnc2O[C@@H]1CN(C)Cc1ccccn1	n
c1ccc(CCCNCCCn2cnc3c(OCc4ccccc4)ncnc32)cc1	34
Cc1ccc(S(=O)(=O)N(C)C[C@H]2Oc3ccc(NC(=O)Nc4ccc(C(F)(F)F)cc4)cc3C(=O)N([C@H](C)CO)C[C@H]2C)cc1	n
C[C@@H]1CN([C@@H](C)CO)C(=O)c2cc(C#Cc3ccc(F)cc3)cnc2O[C@@H]1CN(C)CC1CCOCC1	n
C[C@@H]1CN([C@@H](C)CO)C(=O)c2cccc(NC(=O)c3ccc(-c4nccs4)cc3)c2O[C@H]1CN(C)Cc1ccc2c(c1)OCO2	38
C[C@@H]1CN([C@H](C)CO)C(=O)c2cc(-c3cccc(F)c3)cnc2O[C@H]1CN(C)CC1CCCC1	n
SMILES	miR122 inh
C[C@H](CO)N1C[C@H](C)[C@H](CN(C)C(=O)C2CCCCC2)Oc2ncc(C3=CCCC3)cc2C1=O	n
C[C@@H]1CN([C@@H](C)CO)C(=O)c2cc(/C=C/c3ccccc3)cnc2O[C@H]1CN(C)C(=O)c1cccnc1	n
C[C@H]1CN([C@@H](C)CO)C(=O)c2cc(-c3ccccc3)cnc2O[C@@H]1CN(C)C(=O)Nc1ccc2c(c1)OCO2	n
Cc1cc(C(=O)N/N=C/c2cc(Br)ccc2OC(=O)c2ccccc2)n[nH]1	32
CCCNC(=O)N(C)C[C@@H]1Oc2cc(C#CCOC)ccc2S(=O)(=O)N([C@@H](C)CO)C[C@H]1C	n
C[C@H](CO)N1C[C@H](C)[C@@H](CN(C)CC2CCOCC2)Oc2ncc(-c3ccc(C#N)cc3)cc2C1=O	n
CCC(=O)N(C)C[C@H]1Oc2ncc(C#Cc3ccc(OC)cc3)cc2C(=O)N([C@@H](C)CO)C[C@@H]1C	n
CCCCN1C=C(C(=O)OC)C(c2ccccc2C(F)(F)F)C(C(=O)OC)=C1	31
Cc1ccc(-c2ccc3c(c2)O[C@H](CN(C)Cc2cccc(C(=O)O)c2)[C@H](C)CN([C@@H](C)CO)S3(=O)=O)cc1	n
COc1cccc(NC(=O)N(C)C[C@H]2Oc3ncc(C#Cc4ccccc4)cc3C(=O)N([C@@H](C)CO)C[C@@H]2C)c1	n
CCC(=O)Nc1ccc2c(c1)OC[C@H](C)N(C(=O)CN1CCOCC1)C[C@H](C)[C@H](OC)CN(C)C2=O	n
CCC(=O)N(C)C[C@H]1Oc2cc(C#C[C@@H](C)O)ccc2S(=O)(=O)N([C@@H](C)CO)C[C@@H]1C	n
C[C@@H]1CN([C@H](C)CO)C(=O)c2cc(-c3cccc(C(=O)N(C)C)c3)cnc2O[C@@H]1CN(C)CC1CC1	n
Cc1ccc(S(=O)(=O)N(C)C[C@@H]2Oc3ncc(C#CCC(C)C)cc3C(=O)N([C@H](C)CO)C[C@H]2C)cc1	n
COCC(=O)N(C)C[C@H]1Oc2ncc(C#Cc3ccccc3OC)cc2C(=O)N([C@H](C)CO)C[C@@H]1C	n
C[C@H]1CN([C@@H](C)CO)C(=O)c2cc(Br)cnc2O[C@@H]1CN(C)C(=O)c1cccnc1	n
C/C=C/c1cnc2c(c1)C(=O)N([C@H](C)CO)C[C@@H](C)[C@H](CN(C)S(=O)(=O)c1ccc(C)cc1)O2	n
CO[C@H]1CN(C)C(=O)c2ccc(NS(=O)(=O)c3ccc(C)cc3)cc2OC[C@@H](C)N(C)C[C@H]1C	n
CCN(C[C@H]1[C@H](c2ccccc2)[C@@H](CO)N1C(=O)C1CC1)C(=O)NC1CCCC1	36
COc1ccc(C(C)(C)C)cc1NS(=O)(=O)c1cccc2cccnc12	n
CC(=O)N(C)C[C@H]1Oc2cc(/C=C/c3ccccc3)ccc2S(=O)(=O)N([C@@H](C)CO)C[C@H]1C	34
CC(C)C#Cc1ccc2c(c1)O[C@H](CN(C)C(=O)CN(C)C)[C@@H](C)CN([C@H](C)CO)S2(=O)=O	n
Cc1noc(C)c1NC(=O)N(C)C[C@@H]1Oc2ncc(C#Cc3ccc(C(F)(F)F)cc3)cc2C(=O)N([C@H](C)CO)C[C@@H]1C	n
COc1nnc(-c2ccc(N3CCOCC3)c(NC(=O)c3ccccc3)c2)c2ccccc12	45.1
COc1ccc(NC(=O)CCN2C(=O)c3ccccc3C2=O)cc1	n
SMILES	miR122 inh
C[C@@H]1CN([C@H](C)CO)S(=O)(=O)c2ccc(-c3ccccc3)cc2O[C@H]1CN(C)Cc1cncnc1	n
Cc1cc(C(C)(C)CC(C)(C)C)ccc1OCCOCC[N+](C)(C)Cc1ccccc1	58
O=C(Nc1ncc(Cc2cccc(C(F)(F)F)c2)s1)c1ccc(-c2cccc([N+](=O)[O-])c2)o1	32
COc1ccc(/C=N/NC(=O)COc2ccccc2-c2ccccc2)cc1	n
CCCN(C)C[C@H]1Oc2cc(C#CC(C)C)ccc2S(=O)(=O)N([C@@H](C)CO)C[C@H]1C	n
C[C@@H]1CN([C@H](C)CO)C(=O)c2cc(-c3ccc(C(=O)N(C)C)cc3)cnc2O[C@@H]1CN(C)Cc1ccc(C(=O)O)cc1	n
